Bioassay records (PubChem BioAssay)
Shown are actives, neighbours in structure and some others; about 7.3% of the full set was active somewhere.
p53 reactivator: restores transcriptional activity of mutant p53; H1299 p53-A138V BP100-luciferase reporter, luminescence, 24 h; Potency, µM (series often up to 92.2 µM), without a hit: at the highest dose activity change, positive = activation, usual class: activators; actives 0.063% (n = 320,000); further: % of control where 0% means no effect; nearly all actives have a fitted effect of over 45% in size
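p53-null H1299 cells stably carrying temperature-sensitive p53-A138V and a BP100-luciferase reporter were pinned with compounds (4-point, 1:5 series) and held 24 hrs at 37 deg C. Luminescence was read 10 min after detection reagent.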
FLuc modulator: counter-screen for miR-21 project: firefly luciferase inhibitors or activators | P08659 | purified FLuc, Km substrates, luminescence inhibition | Potency, µM (highest dose often 57.5 µM), for inactives: top-dose activity change, negative = inhibition, actives largely listed as inhibitors | actives 6.9% (n = 360,000);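 further: plate controls were vehicle for no effect and reference inhibitor for full effect; nearly all actives have a fitted effect of over 55% in size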
Target sequence (P08659 whole entry, looked up): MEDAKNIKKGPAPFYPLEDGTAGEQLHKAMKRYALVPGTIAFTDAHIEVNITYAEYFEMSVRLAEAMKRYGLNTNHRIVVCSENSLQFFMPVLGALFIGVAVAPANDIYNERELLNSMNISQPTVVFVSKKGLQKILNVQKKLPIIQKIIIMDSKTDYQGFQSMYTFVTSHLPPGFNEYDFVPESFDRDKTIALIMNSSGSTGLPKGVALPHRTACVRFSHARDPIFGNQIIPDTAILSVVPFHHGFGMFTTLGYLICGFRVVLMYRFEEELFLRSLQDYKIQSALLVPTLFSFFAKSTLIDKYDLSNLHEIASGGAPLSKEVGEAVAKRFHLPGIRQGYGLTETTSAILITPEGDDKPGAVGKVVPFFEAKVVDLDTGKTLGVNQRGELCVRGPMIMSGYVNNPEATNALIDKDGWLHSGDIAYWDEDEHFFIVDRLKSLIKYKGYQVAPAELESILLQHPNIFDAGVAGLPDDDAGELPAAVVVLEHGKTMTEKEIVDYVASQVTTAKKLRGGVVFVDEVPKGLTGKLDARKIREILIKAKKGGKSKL
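Biochemical qHTS of compounds, final roughly 60 µM downward over six points, against 10 nM purified firefly luciferase using Km concentrations of substrates (10 uM D-luciferin, 10 uM ATP) in Tris acetate pH 7.5 buffer; luminescence output.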
NPC1 prom act: activators of NPC1 promoter; Potency, µM (top dose mostly 9.22 µM), without a hit: at the top dose activation, usual class: activators; AID 485313; Huh7 NPC1 promoter luciferase reporter, 24 h; actives 2.4% (n = 320,000); further: % of control where 0% means no effect; nearly all actives have a fitted effect of over 60% in size
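NPC1 promoter–luciferase Huh7 cells; 24 h compound; luminescence.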
Rab9 promoter act: Rab9 promoter activation. Huh7 Rab9 promoter-luciferase reporter, luminescence, 24 h. Potency, µM (doses to about 9.22 µM), for the others: at the top dose activation, negative = inhibition, usual class: activators. actives 2.8% (n = 320,000). AID 485297; further: % of control where 0% means no effect; nearly all actives have a fitted effect of over 60% in size
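Cell-based reporter: Huh7 stable for Rab9 promoter-driven luciferase, plated in reduced-serum medium with 10% FBS at 1500 cells/well, compound-treated 24 h at 37 °C, luminescence read after 10 min reagent.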
SMN2 splice up: increases expression of the SMN2 splice variant; HEK293 SMN2-luciferase splicing reporter, luminescence, 30-36 h; Potency, µM (series often up to 46.1 µM), for the others: at the top dose activity change, positive = activation, actives largely listed as activators; actives 2.8% (n = 210,000); AID 1458; further: % of control where 0% means no effect; nearly all actives have a fitted effect of over 55% in size
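qHTS luciferase splicing reporter: luminescence rises when SMN2 exon 7 is included in transfected HEK293 cells. Compound exposure lasted 30-36 h at 37C, with 4.5 mM final sodium butyrate as control, followed by a ONE-Glo read.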
ELG1 genotox: inducers of genotoxicity in HEK293T ELG1-luciferase cells | actives 1.3% (n = 330,000) | HEK293T ELG1-luciferase reporter, luminescence, 16 h | Potency, µM (titrated, usually from 46 µM), for the others: at the highest dose activity change, positive = activation, most hits filed as activators; further: % of control where 0% means no effect; nearly all actives have a fitted effect of over 60% in size
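HEK293T cells expressing luciferase-tagged ELG1 were treated with compound or DMSO for 16 hr at 37°C. Luciferase activity was then read after 30 min with ONE-Glo at room temperature; rising signal flags genetic stress.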
* hit, by the source's call; ? = inconclusive; . = no result given; [ ] = dose if it differs, or a comment. The call rests on the fitted dose curve; in most records, active means well fitted curve in the direction sought with a large enough effect; inconclusive means small, poorly fitted or top-dose-only effect, or another doubt; inactive means no such curve, though single readings can be large; an effect the other way counts as inactive or inconclusive. Potency means the concentration at half of the fitted maximal effect.

SMILES	p53 reactivator	FLuc modulator	NPC1 prom act	Rab9 promoter act	SMN2 splice up	ELG1 genotox
COc1ccc(NCc2nnc(SCC(=O)Nc3cc(C(F)(F)F)ccc3Cl)o2)cc1	7.1%	16.9µM*	-2.2%	-3.4%	6.2%	-0.7%
COCCCN=C1NN=C(c2cc(C)n(Cc3ccco3)c2C)CS1	?	2.69µM*	6.31µM*	10.2%	?	3.26µM*
O=C(CCc1ccc(O)cc1)c1c(O)cc(O)cc1O	8.2%	?	24.9%[46.1 µM]	16.4%[46.1 µM]	-10.9%	1.1%
Cn1cccc1/C=C1\CC(C(C)(C)C)C/C(=C\c2cccn2C)C1=O (configuration not stated)	5.2%	-0.6%	-22.5%	-18.9%	-27.6%	-13.5%
CC(C)Oc1ccc(CCC(=O)NNC(=O)c2ccccc2C(=O)O)cc1	-2.8%	-8.3%	5.6%	-1.8%	.	2.4%
Cc1ccc(-c2cc(=O)c3cc(C)ccc3[nH]2)cc1	22.4µM*	0.675µM*	?	?	2.24µM*	?
CC1CCCN(C(=O)COC(=O)CNC(=O)c2sc3ccccc3c2Cl)C1 (configuration not stated)	-0.2%	23.9µM*	-4.1%	-4.1%	.	-0.5%
O=C(CCNC(=O)C1CCN(S(=O)(=O)c2ccccc2)CC1)NCCc1cccc(F)c1	1.2%	3.8%	-0.5%	1.2%	.	0.2%
CCOC(=O)C1=C(c2ccccc2)NC(=O)NC1c1cc(Cl)c(O)c(OC)c1 (configuration not stated)	-5.0%	3.2%	-3.6%	1.7%	20.3%	18.9%
COc1ccc(-c2nnc(NC(=O)C3CCCO3)s2)cc1 (configuration not stated)	23.7%	12µM*	2.51µM*	3.98µM*	23.6%	?
CCNC(=S)Nc1ccc(-c2nc3ccccc3[nH]2)cc1	19.4%	10.7µM*	3.16µM*	1.12µM*	.	?
COc1ccc(C(=O)Nc2ccccc2C(N)=O)cc1	?	-22.5%[2.3 µM]	3.16µM*	2µM*	31.6µM*	?
O=S(=O)(Nc1ccc2c(c1)OCCO2)c1cccs1	2.3%	?	1.6%	4.5%	1.2%	7.31µM*
CC(C)C1Nc2ccc(C(=O)NCCCN3CCOCC3)cc2NC1=O (configuration not stated)	6.9%	1.8%	-6.8%	?	.	-0.6%
O=C(Cc1cccs1)Nc1ccc(-c2nc3ccccc3[nH]2)cc1	19.0%	1.51µM*	1.78µM*	1.58µM*	17.8µM*	?
O=C(Nc1nc2cc3c(cc2s1)OCCO3)c1ccc([N+](=O)[O-])o1	?	1.2µM*	0.891µM*	1µM*	.	9.2µM*
Cc1ccc(OCc2ccc(C(=O)N3CCOCC3)cc2)cc1C	?	6.75µM*	3.55µM*	1.41µM*	11.2µM*	?
CCOc1ccc(NC(=O)c2oc3ccccc3c2NC(=O)Cc2cccc(C)c2)cc1	.	-1.0%	.	.	3.0%	.
Cc1[nH]nc(Nc2ccccc2)c1[N+](=O)[O-]	7.8%	?	18.5%	13.2%	-7.7%	3.7%
Cc1noc(C)c1COC(=O)c1cc(C)n(-c2ccccc2)c1C	?	15.1µM*	28.0%	?	-10.2%	?
COc1ccc(Cn2c(=O)sc3ccccc32)cc1	-3.7%	2.1%	-0.9%	-0.9%	?	3.3%
CCN(CC)S(=O)(=O)N1CCC(C(=O)NCc2ccc(C)cc2)CC1	-3.5%	-2.3%	0.3%	6.0%	2.8%	-0.6%
O=C(Nc1nnc(SCc2ccccc2F)s1)C1=COCCO1	17.5%	16.9µM*	2.51µM*	3.55µM*	.	10.3µM*
COc1cc2c(cc1OC)-c1cc(Nc3ccc(F)cc3)nc(=O)n1CC2	-1.6%	-12.1%	-0.8%	-1.3%	.	?
COc1ccc(Nc2nc(-c3ccc4c(c3)NC(=O)CO4)cs2)cc1	0.2%	?	8.5%	17.8%	-63.9%	-10.0%
SMILES	p53 reactivator	FLuc modulator	NPC1 prom act	Rab9 promoter act	SMN2 splice up	ELG1 genotox
Cc1ccccc1C(=O)c1cccn1CC(=O)NCc1ccc2c(c1)OCO2	17.3%	?	4.6%	6.1%	12.7%	7.4%
O=c1c2c3c(sc2ncn1/N=C/c1ccco1)CCCC3	19.9%	0.4%[2.3 µM]	10.3%	8.7%	?	6.6%
CCCOc1cc(N(CC)CC)ccc1/C=C(/C#N)c1nc2ccc(C)cc2[nH]1	33.2%	-9.0%	-9.6%	-0.4%	.	-6.6%
Oc1c(C(c2ccccc2)N2CCC3(CC2)OCCO3)sc2nc(-c3ccco3)nn12 (configuration not stated)	.	-11.3%	.	.	.	.
CC1CCN(c2nc3ccc(C(=O)O)cc3s2)CC1	-55.3%	0.213µM*	-48.4%	-49.1%	-53.2%	-22.8%
CCn1cc(C(=O)O)c(=O)c2cc(F)c(N3CCN(C(=S)NC(=O)c4ccccc4F)CC3)cc21	-1.7%	1.5%	2.1%	-0.6%	.	-4.5%
CCOc1ccc(Nc2c(S(=O)(=O)c3ccccc3)cnc3ccc(CC)cc23)cc1	.	12.7%	.	.	-37.9%	.
COCCn1cnnc1SCC(=O)Nc1ccc(N2CCCCC2)cc1	11.3%	19µM*	0.3%	-1.3%	.	2.9%
CC(C)Oc1ccccc1C1Nc2ccccc2C(=O)N1c1ccc2c(c1)OCCO2 (configuration not stated)	13.2%	13.5µM*	0.794µM*	1.12µM*	7.94µM*	?
CCN(CC)c1ccc(NS(=O)(=O)c2cc3[nH]c(=O)c(=O)[nH]c3cc2C)c(C)c1	.	-4.5%	.	.	.	.
CN1CCN(c2ncnc3c2cnn3-c2cccc(Cl)c2)CC1	.	13.5µM*	.	.	.	.
COc1c(C)cc(S(=O)(=O)Nc2cccc(-c3ccc(N4CCOCC4)nn3)c2)c(C)c1C	.	15.1µM*	.	.	.	.
COc1cc(/C=C(/C(=O)c2cccs2)c2nc3ccccc3[nH]2)ccc1O	-25.0%	6.75µM*	1.5%	13.0%	-26.7%	-4.7%
Cc1ccc(S(=O)(=O)c2nc(-c3ccco3)oc2SC(C)c2ccccc2)cc1 (configuration not stated)	.	-10.2%	.	.	-5.1%	.
C=Cn1c(C(=O)O)ccc1-c1ccc(CC)cc1	6.8%	21.3µM*	6.7%	0.0%	.	6.7%
CCn1c(SCC(=O)Nc2ccc(-c3nc4ccc(C)cc4s3)cc2)nnc1-c1ccccc1	?	?	?	0.631µM*	0.562µM*	?
COc1ccccc1C(=O)Nc1ccccn1	?	7.57µM*	2.51µM*	?	22.4µM*	12.6µM*
COc1ccccc1NC(=O)CCS(=O)(=O)c1cc2c3c(c1)CCN3C(=O)CC2	.	5.7%	.	.	.	.
Cc1ccccc1OCC(=O)Nc1cccc(C(=O)O)c1	-10.1%	0.0953µM*	?	?	1.58µM*	-15.1%
COC(=O)[C@@]1(Cc2ccccc2)[C@H]2c3cc(C(=O)N4CCCC4)[nH]c3C[C@H]2CN1C(=O)c1ccccc1	.	.	.	.	2.0%	.
Cc1sc2nc3c(SC(C)C(=O)O)cc(C(=O)c4ccccc4O)cn3c(=O)c2c1C (configuration not stated)	9.8%	21.3µM*	-5.3%	-11.2%	13.3%	5.3%
N/C(=N\OC(=O)c1cccs1)c1ccc(Cl)cc1	?	4.78µM*	26.6%	?	.	?
CCCCCCCCCCCCCCCC(=O)N[C@@H](COP(=O)(O)O)C(=O)O	.	.	.	.	0.7%	.
